# Data: the supplement of paper PMC10037445
# Values joined by “and” are separate entries in the source; they are usually repeats but may differ in a detail not shown here. Identical values can stand only once. In all, about 2,900 compounds were measured (“NF-kB SEAP reporter activity, fold change vs agonist alone”: median about 0.99, highest 2% from about 2.6 on). The list comes from a sample in which the highest values are over-represented; it also holds similar structures and randomly drawn compounds.
# Experiments:
# RAW-Dual [1] = assay: NF-kB SEAP reporter activity, fold change vs agonist alone; cytotoxicity flag (confluency mask): not cytotoxic; higher = enhanced NF-kB activity
# In short: (§1)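 Library stock was pin-tooled at 50 nL into 384-well plates of RAW-Dual macrophages (50,000 cells/well, DMEM), followed 1 h later by a PRR agonist, and the cells were kept at 37 °C, 5% CO2. Supernatant collected after 20 hours was read for IRF by QuantiLuc luminescence and for NF-κB by QuantiBlue absorbance at 620 nm. Reporter activity is fold change over agonist-alone wells, and a well counted as cytotoxic when its IncuCyte confluency was below 70% of agonist controls in both mask sets.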
# RAW-Dual [2] = assay: NF-kB SEAP reporter activity, fold change vs agonist alone; higher = enhanced NF-kB activity; conditions: library stock concentration (final ~1000-fold dilution): 10 mM
# In short: as §1
# RAW-Dual [3] = assay: NF-kB SEAP reporter activity, fold change vs agonist alone; cytotoxicity flag (confluency mask): cytotoxic (confluency <70% of control); higher = enhanced NF-kB activity
# In short: as §1
# [4] = agonist: ODN 1826 (TLR9) 0.5 ug/mL
# [5] = agonist: Pam2CSK4 (TLR2/6) 0.1 ug/mL
# [6] = agonist: Pam3CSK4 (TLR2/1) 0.1 ug/mL
# [7] = cytotoxicity flag (confluency mask): not cytotoxic, agonist: Imiquimod (TLR7) […]
# [8] = cytotoxicity flag (confluency mask): not cytotoxic, agonist: MPLA (TLR4) […]
# [9] = cytotoxicity flag (confluency mask): cytotoxic (confluency <70% of control), agonist: MPLA (TLR4) […]
# [10] = cytotoxicity flag (confluency mask): cytotoxic (confluency <70% of control), agonist: Imiquimod (TLR7) […]
smiles,measurement,setting,value
CC(C)=CCCC(C)(OC1OC(CO)C(O)C(O)C1O)C1CCC2(C)C1C(O)CC1C3(C)CCC(O)C(C)(C)C3C(OC3OC(CO)C(O)C(O)C3OC3OCC(O)C(O)C3O)CC12C (stereo not drawn) (library stock concentration (final ~1000-fold dilution): 10 mM),NF-kB SEAP reporter activity,RAW-Dual [1]; agonist: LPS (TLR4) 0.1 ug/mL,0.93
same,NF-kB SEAP reporter activity,RAW-Dual [1]; [4],1.02
same,NF-kB SEAP reporter activity,RAW-Dual [1]; [5],0.792
same,NF-kB SEAP reporter activity,RAW-Dual [1]; [6],0.975
CC(C)=CCCC(C)(OC1OC(CO)C(O)C(O)C1O)C1CCC2(C)C1C(O)CC1C3(C)CCC(O)C(C)(C)C3C(OC3OC(CO)C(O)C(O)C3OC3OCC(O)C(O)C3O)CC12C (stereo not drawn),NF-kB SEAP reporter activity,RAW-Dual [2]; [7],0.818
same,NF-kB SEAP reporter activity,RAW-Dual [2]; [8],0.958
CS(=O)(=O)O.Fc1ccc(C2CCNCC2COc2ccc3c(c2)OCO3)cc1 (stereo not drawn),NF-kB SEAP reporter activity,RAW-Dual [2]; [9],1.43
CS(=O)(=O)O.Fc1ccc(C2CCNCC2COc2ccc3c(c2)OCO3)cc1 (stereo not drawn) (library stock concentration (final ~1000-fold dilution): 10 mM),NF-kB SEAP reporter activity,RAW-Dual [3]; agonist: LPS (TLR4) 0.1 ug/mL,1.08
same,NF-kB SEAP reporter activity,RAW-Dual [3]; [4],0.542
same,NF-kB SEAP reporter activity,RAW-Dual [3]; [5],0.486
same,NF-kB SEAP reporter activity,RAW-Dual [3]; [6],0.425
Fc1ccc(Nc2nc(Nc3ccc(-c4nc5ccccc5[nH]4)cc3)nc(N3CCOCC3)n2)cc1 (library stock concentration (final ~1000-fold dilution): 10 mM),NF-kB SEAP reporter activity,RAW-Dual [3]; agonist: LPS (TLR4) 0.1 ug/mL,0.621
same,NF-kB SEAP reporter activity,RAW-Dual [3]; [4],0.452
same,NF-kB SEAP reporter activity,RAW-Dual [3]; [5],0.212
same,NF-kB SEAP reporter activity,RAW-Dual [3]; [6],0.25
Fc1ccc(Nc2nc(Nc3ccc(-c4nc5ccccc5[nH]4)cc3)nc(N3CCOCC3)n2)cc1,NF-kB SEAP reporter activity,RAW-Dual [2]; [10],0.399
same,NF-kB SEAP reporter activity,RAW-Dual [2]; [9],1.42
CCC(CC)(NC(=O)C(C)C)C(=O)NC(CCCNC(=N)N)C(=O)NC1(C(=O)NC(c2ccc(F)cc2)c2ccc(F)cc2)CCCC1 (stereo not drawn) (library stock concentration (final ~1000-fold dilution): 10 mM),NF-kB SEAP reporter activity,RAW-Dual [1]; agonist: LPS (TLR4) 0.1 ug/mL,0.847
same,NF-kB SEAP reporter activity,RAW-Dual [1]; [4],0.788
same,NF-kB SEAP reporter activity,RAW-Dual [1]; [5],0.957
same,NF-kB SEAP reporter activity,RAW-Dual [1]; [6],0.971
CCC(CC)(NC(=O)C(C)C)C(=O)NC(CCCNC(=N)N)C(=O)NC1(C(=O)NC(c2ccc(F)cc2)c2ccc(F)cc2)CCCC1 (stereo not drawn),NF-kB SEAP reporter activity,RAW-Dual [2]; [7],1.08
same,NF-kB SEAP reporter activity,RAW-Dual [2]; [8],0.867
CC/C(C)=C/CC[C@](C)(O)C1CC[C@]2(C)C3C[C@@H](O[C@@H]4O[C@H](CO)[C@@H](O)[C@H](O)[C@H]4O[C@@H]4O[C@@H](C)[C@H](O)[C@@H](O)[C@H]4O)C4C(C)(C)C(O)CC[C@]4(C)C3C[C@H](O)C12 (stereo partly drawn) (library stock concentration (final ~1000-fold dilution): 10 mM),NF-kB SEAP reporter activity,RAW-Dual [1]; agonist: LPS (TLR4) 0.1 ug/mL,1.2
same,NF-kB SEAP reporter activity,RAW-Dual [1]; [4],0.992
same,NF-kB SEAP reporter activity,RAW-Dual [1]; [5],0.952
same,NF-kB SEAP reporter activity,RAW-Dual [1]; [6],1.14
CC/C(C)=C/CC[C@](C)(O)C1CC[C@]2(C)C3C[C@@H](O[C@@H]4O[C@H](CO)[C@@H](O)[C@H](O)[C@H]4O[C@@H]4O[C@@H](C)[C@H](O)[C@@H](O)[C@H]4O)C4C(C)(C)C(O)CC[C@]4(C)C3C[C@H](O)C12 (stereo partly drawn),NF-kB SEAP reporter activity,RAW-Dual [2]; [7],0.952
same,NF-kB SEAP reporter activity,RAW-Dual [2]; [8],0.934
Cc1ccccc1C(=O)N1CCc2cc(-c3nc(NC(=O)Cc4ccc5c(c4)OCO5)sc3C)ccc21 (library stock concentration (final ~1000-fold dilution): 10 mM),NF-kB SEAP reporter activity,RAW-Dual [1]; agonist: LPS (TLR4) 0.1 ug/mL,1.34 and 1.45
same,NF-kB SEAP reporter activity,RAW-Dual [1]; [4],0.971 and 0.758
same,NF-kB SEAP reporter activity,RAW-Dual [1]; [5],0.716 and 0.692
same,NF-kB SEAP reporter activity,RAW-Dual [1]; [6],0.695 and 0.61
CN1C(=O)C(C)(C)Oc2c(-c3cn(C)c(=O)c4[nH]ccc34)cc(S(C)(=O)=O)cc21,NF-kB SEAP reporter activity,RAW-Dual [2]; [10],1.56
same,NF-kB SEAP reporter activity,RAW-Dual [2]; [9],2.34
CN1C(=O)C(C)(C)Oc2c(-c3cn(C)c(=O)c4[nH]ccc34)cc(S(C)(=O)=O)cc21 (library stock concentration (final ~1000-fold dilution): 10 mM),NF-kB SEAP reporter activity,RAW-Dual [3]; agonist: LPS (TLR4) 0.1 ug/mL,2.16
same,NF-kB SEAP reporter activity,RAW-Dual [3]; [4],1.73
same,NF-kB SEAP reporter activity,RAW-Dual [3]; [5],0.658
same,NF-kB SEAP reporter activity,RAW-Dual [3]; [6],1.99
CCNC(=O)c1cc2c(-c3cc(C(C)(C)O)ccc3Oc3c(C)cc(F)cc3C)cn(C)c(=O)c2[nH]1 (library stock concentration (final ~1000-fold dilution): 10 mM),NF-kB SEAP reporter activity,RAW-Dual [3]; agonist: LPS (TLR4) 0.1 ug/mL,0.903
same,NF-kB SEAP reporter activity,RAW-Dual [3]; [4],1.34
same,NF-kB SEAP reporter activity,RAW-Dual [3]; [5],0.318
same,NF-kB SEAP reporter activity,RAW-Dual [3]; [6],0.842
CCS(=O)(=O)Nc1ccc(Oc2ccc(F)cc2F)c(-c2cn(C)c(=O)c3[nH]ccc23)c1,NF-kB SEAP reporter activity,RAW-Dual [2]; [10],1.54
same,NF-kB SEAP reporter activity,RAW-Dual [2]; [9],2.13
CCS(=O)(=O)Nc1ccc(Oc2ccc(F)cc2F)c(-c2cn(C)c(=O)c3[nH]ccc23)c1 (library stock concentration (final ~1000-fold dilution): 10 mM),NF-kB SEAP reporter activity,RAW-Dual [3]; agonist: LPS (TLR4) 0.1 ug/mL,3.19
same,NF-kB SEAP reporter activity,RAW-Dual [3]; [4],2.18
same,NF-kB SEAP reporter activity,RAW-Dual [3]; [5],0.424
same,NF-kB SEAP reporter activity,RAW-Dual [3]; [6],1.13
CCNC(=O)c1cc2c(-c3cc(C(C)(C)O)ccc3Oc3c(C)cc(F)cc3C)cn(C)c(=O)c2[nH]1,NF-kB SEAP reporter activity,RAW-Dual [2]; [10],1.4
same,NF-kB SEAP reporter activity,RAW-Dual [2]; [9],1.84
CC1OC(OC2C(CO)OC(OCC3OC(OC(=O)[C@]45CC[C@@H](C)[C@H](C)[C@H]4C4=CCC6[C@@]7(C)C[C@@H](O)[C@@H](O)[C@@](C)(CO)C7CC[C@@]6(C)[C@]4(C)CC5)C(O)C(O)C3O)C(O)C2O)C(O)C(O)C1O (stereo partly drawn),NF-kB SEAP reporter activity,RAW-Dual [2]; [7],0.975
same,NF-kB SEAP reporter activity,RAW-Dual [2]; [8],1.12
CC1OC(OC2C(CO)OC(OCC3OC(OC(=O)[C@]45CC[C@@H](C)[C@H](C)[C@H]4C4=CCC6[C@@]7(C)C[C@@H](O)[C@@H](O)[C@@](C)(CO)C7CC[C@@]6(C)[C@]4(C)CC5)C(O)C(O)C3O)C(O)C2O)C(O)C(O)C1O (stereo partly drawn) (library stock concentration (final ~1000-fold dilution): 10 mM),NF-kB SEAP reporter activity,RAW-Dual [1]; agonist: LPS (TLR4) 0.1 ug/mL,1.08
same,NF-kB SEAP reporter activity,RAW-Dual [1]; [4],0.915
same,NF-kB SEAP reporter activity,RAW-Dual [1]; [5],1.06
same,NF-kB SEAP reporter activity,RAW-Dual [1]; [6],1.1
Cc1c(CN2CCC(Nc3ncnc4sc(CC(F)(F)F)cc34)CC2)ccc2[nH]c(C#N)cc12,NF-kB SEAP reporter activity,RAW-Dual [2]; [7],0.878
same,NF-kB SEAP reporter activity,RAW-Dual [2]; [8],0.915
Cc1c(CN2CCC(Nc3ncnc4sc(CC(F)(F)F)cc34)CC2)ccc2[nH]c(C#N)cc12 (library stock concentration (final ~1000-fold dilution): 10 mM),NF-kB SEAP reporter activity,RAW-Dual [1]; agonist: LPS (TLR4) 0.1 ug/mL,1.32
same,NF-kB SEAP reporter activity,RAW-Dual [1]; [4],0.176
same,NF-kB SEAP reporter activity,RAW-Dual [1]; [5],0.631
same,NF-kB SEAP reporter activity,RAW-Dual [1]; [6],0.575
O=C(NC1=CC(=O)[C@H]2O[C@H]2[C@H]1O)c1ccccc1O (library stock concentration (final ~1000-fold dilution): 10 mM),NF-kB SEAP reporter activity,RAW-Dual [1]; agonist: LPS (TLR4) 0.1 ug/mL,0.727
same,NF-kB SEAP reporter activity,RAW-Dual [1]; [4],0.951
same,NF-kB SEAP reporter activity,RAW-Dual [1]; [5],0.806
same,NF-kB SEAP reporter activity,RAW-Dual [1]; [6],0.551
O=C(NC1=CC(=O)[C@H]2O[C@H]2[C@H]1O)c1ccccc1O,NF-kB SEAP reporter activity,RAW-Dual [2]; [7],1
same,NF-kB SEAP reporter activity,RAW-Dual [2]; [8],1.08
COc1cc(OC)c(C=CS(=O)(=O)Cc2ccc(OC)c(NCC(=O)O)c2)c(OC)c1 (library stock concentration (final ~1000-fold dilution): 10 mM),NF-kB SEAP reporter activity,RAW-Dual [1]; agonist: LPS (TLR4) 0.1 ug/mL,4.24
same,NF-kB SEAP reporter activity,RAW-Dual [1]; [4],3.24
same,NF-kB SEAP reporter activity,RAW-Dual [1]; [5],2.21
same,NF-kB SEAP reporter activity,RAW-Dual [1]; [6],2.56
